Among the data in PubChem BioAssay (NCI) are growth values, retold here.

Each structure is given as a SMILES string. Several values for one entry are separate records, joined by “and”; a condition that tells them apart may be missing. Equal values may be shown once. About 83,000 compounds went through this panel and 20% of them were active in at least one assay; those are over-represented in the sample as a whole.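 Single-dose data. Exposure time 48 hours. Values below 10 considered active.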 Activity calls are given as the source filed them.

What all share (experiment): NCI-60 one-dose screen, 48 h (100 = growth as untreated, 0 = no growth, -100 = all killed)
Common to all, as to details: 10 µM unless noted

Assay [1] concerns NCI-H23 lung.
Assay [2] concerns NCI-H226 lung.
Assay [3] concerns NCI-H322M lung.
In assay [4] the test system is HOP-62 NSCLC.
Assay [5] relates to NCI-H460 lung.
Assay [6] deals with HOP-92 NSCLC.
Assay [7] relates to NCI-H522 lung.
Assay [8] deals with A549/ATCC NSCLC.
Assay [9] has as its system 786-0 renal.
The test system of assay [10] is COLO 205 colon.

For `CC(C)(C)OC(=O)c1ccc(NCc2cc(O)ccc2O)cc1`, the growth was 59.5% (inactive) in assay [1]; 9.37% (active) in assay [2]; 84.1% (inactive) in assay [3]; 45.1% (inactive) in assay [4]; 53.4% (inactive) in assay [5]; 17.5% (inactive) in [6]. For the same compound, the growth in assay [7] was -78.4% (active); in assay [8], 40.9% (inactive); in assay [9] it was -72.7% (active); in [10], 10.8% (inactive).
`Cc1nc(Nc2ccc(Cl)cc2)c2cnn(-c3ccccc3)c2n1`: the growth in [1] is 97.3% (inactive); in [2] it was 96.6% (inactive); in [3] it was 104% (inactive); in [4], 108% (inactive); in [5], 103% (inactive); in assay [6] it was 95.4% (inactive). Besides, the growth is 105% (inactive) in assay [7], 110% (inactive) in assay [8], 103% (inactive) in assay [9] and 102% (inactive) in assay [10].
With `COc1ccc(/C=C/C(=O)O)cc1OC`, the growth in assay [1] is 108% (inactive) and 98.7% (inactive); in [2], 102% (inactive) and 107% (inactive); in assay [3], 101% (inactive) and 115% (inactive); in assay [4] it was 104% (inactive) and 105% (inactive); in assay [5], 103% (inactive); in assay [6], 89% (inactive) and 97.1% (inactive). Besides, the growth in assay [7] was 102% (inactive) and 84% (inactive); in [8], 99.7% (inactive) and 104% (inactive); in [9], 102% (inactive) and 105% (inactive); in assay [10], 104% (inactive) and 115% (inactive).
Consider `CN(C)C(=S)N(C)C`, for which the growth was 99.4% (inactive) in assay [1]; 108% (inactive) in assay [2]; 140% (inactive) in [3]; 95.6% (inactive) in [4]; 119% (inactive) in [5]; 93.4% (inactive) in assay [6]. Also, the growth was 83.2% (inactive) in [7], 100% (inactive) in assay [8], 108% (inactive) in assay [9] and 123% (inactive) in assay [10].
In the case of `CCOC(C)=N`, the growth in [1] was 105% (inactive); in assay [2] it was 112% (inactive); in assay [3], 146% (inactive); in assay [4], 101% (inactive); in [5], 114% (inactive); in assay [6], 89.7% (inactive). The growth in [7] was 87.3% (inactive); in assay [8], 101% (inactive); in assay [9] it was 100% (inactive); in [10], 122% (inactive).
On to `CCn1c2ccc(N(C)C)cc2c2cc(N(C)C)ccc21`, for which the growth was 92.1% (inactive) in assay [1]; 97.4% (inactive) in assay [2]; 95.2% (inactive) in assay [3]; 90.2% (inactive) in assay [4]; 99.8% (inactive) in assay [5]; 90.6% (inactive) in assay [6]. In addition, the growth was 77.3% (inactive) in [7], 85.7% (inactive) in [8], 102% (inactive) in assay [9] and 46.8% (inactive) in [10].
On to `COc1cc([C@@H]2c3cc4c(cc3[C@H](O)[C@H]3COC(=O)[C@@H]23)OCO4)cc(OC)c1OC`, for which the growth in [1] was 12.2% (inactive) and 13.6% (inactive); in assay [2] it was 51.8% (inactive) and 45.6% (inactive); in assay [3], 38.9% (inactive) and 23.5% (inactive); in assay [4], 15.7% (inactive); in assay [5] it was 4.7% (active) and -1.68% (active); in assay [6], 37.5% (inactive) and -7.61% (active). The growth in assay [7] is -13.6% (active) and -44.2% (active); in assay [8] it was 12.3% (inactive) and 21.2% (inactive); in [9] it was 44.1% (inactive) and -74.9% (active); in [10], -45.7% (active) and -74.4% (active).
In the case of `O=C1Cc2ccccc2C(=O)N1`, the growth was 103% (inactive) in assay [1]; 101% (inactive) in assay [2]; 96.3% (inactive) in [3]; 84.6% (inactive) in assay [4]; 110% (inactive) in assay [5]; 49.9% (inactive) in assay [6]. Besides, the growth in assay [7] was 77.2% (inactive); in assay [8], 86.1% (inactive); in assay [9], 82.1% (inactive); in assay [10] it was 99.2% (inactive).
Regarding `CCN(CC)C(CC(=O)c1ccccc1)C(=O)c1ccccc1` (stereo not given), the growth in assay [1] is 102% (inactive); in [2] it was 95% (inactive); in [3], 107% (inactive); in [4] it was 116% (inactive); in [5], 106% (inactive); in assay [6] it was 93.4% (inactive). In addition, the growth in assay [7] was 71.7% (inactive); in assay [8], 102% (inactive); in assay [9], 93.5% (inactive); in assay [10], 77.8% (inactive).
For `Cc1c(Cl)c(C)c(Cc2c(C)c(Cl)c(C)c(Cl)c2O)c(O)c1Cl`, the growth was -13% (active) in assay [1]; 15.7% (inactive) in assay [2]; 16.1% (inactive) in assay [3]; 15.8% (inactive) in assay [4]; 5.16% (active) in assay [5]; -20% (active) in assay [6]. In addition, the growth in assay [7] was 7.1% (active); in [8] it was 14.4% (inactive); in assay [9], 49% (inactive); in assay [10], 79.4% (inactive).
For the compound `CCN(CC)C(=S)SCCO`, the growth was 93.3% (inactive) in assay [1]; 99.3% (inactive) in assay [2]; 97.1% (inactive) in [3]; 104% (inactive) in [4]; 104% (inactive) in assay [5]; 109% (inactive) in assay [6]. The growth in assay [7] was 95.5% (inactive); in [8], 99.3% (inactive); in [9] it was 104% (inactive); in [10] it was 114% (inactive).
Take `CN(C=O)c1ccccc1`: the growth in assay [1] was 84.9% (inactive); in [2] it was 75.3% (inactive); in [3], 98.5% (inactive); in [4], 92.3% (inactive); in assay [5] it was 102% (inactive); in assay [6] it was 84.2% (inactive). Besides, the growth in assay [7] was 92.9% (inactive); in assay [8] it was 105% (inactive); in [9] it was 97.1% (inactive); in assay [10] it was 101% (inactive).
